Screening results (PubChem BioAssay)
Shiga inhibitor: blocks Shiga toxin action in Vero cells; Vero cells, Shiga toxin protein synthesis inhibition reporter; inhibition, % at 38.7 µM; 290,000 compounds, 9.2% hits; in the data active = inhibition mostly above about 28%, no sharp cut-off; inactive = mostly below about 43%; note: 0% is about no effect
CHX counter: counter-screen for Shiga toxin inhibitors: cycloheximide protein synthesis inhibition; cell reporter, cycloheximide protein synthesis inhibition counterscreen; max response, %; 300,000 compounds, 12% hits; AID 2314; in the data active = max response mostly above about 13%, no sharp cut-off; inactive = mostly below about 14%; note: read at 38.3 µM for the half of the compounds with a filed dose; 0% is about no effect
NS1 function inh: influenza NS1 inhibition; Potency, µM (top dose mostly 46.1 µM), inactives show top-dose activity, positive = more growth; 270,000 compounds, 0.4% hits; AID 2326; calls by dose curve; note: potency is the fitted concentration of half-maximal effect; actives are rising curves; nearly all actives have a fitted effect of over 50% in size
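In this qHTS, NS1 from influenza A is expressed in budding yeast, where it slows growth. Cells are switched from glucose to 2% galactose medium (pH 6.0, -URA), treated with compound, and growth recovery is read at OD600.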
Pf growth 96h: inhibits malaria parasite growth, 96 h; P. falciparum luciferase reporter growth, 96 h; 320,000 compounds, 6.9% hits; AID 504834; Potency, µM (titrated, usually from 28.7 µM), inactives show at the top dose activity change, negative = inhibition, hits mostly inhibitors; note: potency is the fitted concentration of half-maximal effect; % is set by controls: 0 for no effect and ±100 for the full control effect
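Readout is luminescence from an integrated firefly luciferase in P. falciparum. Red cells, 2% hematocrit and 0.05% parasitemia final, were cultured with compound through two parasite generations (96 hours) at 37 C, 5% CO2.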
Pf growth 48h: inhibits P. falciparum growth in the first generation, 48 h; P. falciparum luciferase growth in erythrocytes, 48 h; Potency, µM (titrated, usually from 28.7 µM), inactives show at the highest dose activity change, negative = inhibition, usual class: inhibitors; 310,000 compounds, 5.9% hits; AID 504832; note: potency is the fitted concentration of half-maximal effect; % is set by controls: 0 for no effect and ±100 for the full control effect
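Compounds are pin-transferred into medium, infected erythrocytes (2% hematocrit, 0.1% parasitemia final) are added, and plates sit one parasite generation at 37 C in 5% CO2. Detection reagent is then added and luminescence measured.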
* marks the source's active call; other numbers are inactive results; ? = inconclusive; . = no result shown; [ ] = dose if it differs, or a comment. Shown are actives, neighbours in structure and some others; about 21% of the full set was active somewhere. Unless noted, calls come from the whole dose curve; as a rule, active = well fitted inhibition curve with a large enough effect; inconclusive = small, poorly fitted or top-dose-only effect, or another doubt; inactive = no such curve, though single readings can be large or run the other way.

SMILES	Shiga inhibitor	CHX counter	NS1 function inh	Pf growth 96h	Pf growth 48h
CN1CCN(C2=C(Cl)C(=O)N(c3cccc(Cl)c3)C2=O)CC1	6	9	8%	?	-5%
C=CCN1C(=O)C(CC(=O)Nc2ccccc2)SC1=Nc1ccc(S(N)(=O)=O)cc1 (configuration not stated)	-12	13	20%	?	?
CC(=O)N1CCC(=NNC(=O)c2cc3ccccc3cc2O)CC1	-5	7	21%	-3%	?
Cc1ccc(CNC(=O)Nc2ccccc2)c(C)c1	64*	31*	-4%	94%	62%
COC(=O)c1ccc(OC)c(CN2CCCN(Cc3ccc(F)cc3)S2(=O)=O)c1	-4	4	15%	6%	?
CCC(=O)Nc1ccc(Cl)c(-c2nc3ncccc3o2)c1	.	-1	-11%	-6%	12%
COc1ccc(OC)c(N/C=C/C(=O)c2ccc(OC)c(OC)c2)c1	55	15*	8%	?	?
CCN1CCN(C(=O)/C=C/c2ccc(OC)c(OC)c2)CC1	-2	6	18%	?	29%
COc1ccc(NC(=O)CN2CCN(CC(=O)Nc3ccccc3Cl)CC2)c(OC)c1	-7	-3	-1%	15µM*	.
Nc1ccc(Cl)c(-c2nc3ncccc3o2)c1	59*	43*	6%	-13%	35%
O=C1CN(S(=O)(=O)c2ccc3c(c2)OCCO3)CCN1S(=O)(=O)c1c(F)cccc1F	-8	-8	.	.	.
COc1ccc2[nH]c(C(=O)NCCc3ccccc3)cc2c1	85*	32*	-12%	44%	109%
CCOc1cc2c(cc1OCC)-n1cccc1C(c1cc(C)c(OC)cc1C)NC2 (configuration not stated)	-4	-2	6%	17%	6.6µM*
Fc1ccc(NC(=S)NC2CC3CCCC(C2)N3Cc2cccs2)cc1 (configuration not stated)	-30	-4	4%	2%	?
Cc1ccc(-c2nc(N3CCOCC3)s[n+]2-c2ccccc2)cc1	85*	62*	-18%	246%	235%
Cc1cc(NC(=O)CSc2ncnc3c2cnn3-c2cccc(Cl)c2)no1	-4	-5	0%	50%	16%
Cn1c(SCC(=O)N2CCCC2)nnc1-c1ccc(S(=O)(=O)N2CCCC2)cc1	-18	-1	-9%	1%	-6%
CC1CCN(CCCNC(=O)CCNC(=O)Cn2cnc3ccccc3c2=O)CC1	-13	0	-6%	0%	4%
Cc1ccc(S(=O)(=O)N2CCCCC2)cc1NC(=O)Cc1c[nH]c2ccccc12	-7	-2	10%	5.2µM*	?
Cc1ccc(C)c(N2C(=O)c3ccc(C(=O)OCC(=O)c4c(N)n(C)c(=O)n(C)c4=O)cc3C2=O)c1	-5	-2	-7%	42%	16%
COc1cc2c(cc1OC)C(c1cccc([N+](=O)[O-])c1)NC(=O)C2 (configuration not stated)	-21	7	-2%	6.6µM*	4%
C[N+](C)(C)C/C=C1/COCO1	2	9	-3%	.	?
COc1ccc(NC(=O)c2ccc(Cl)c(NC(=O)c3ccncc3)c2)cc1	-4	5	1%	0%	8%
Oc1c(Br)cc(C2N=C(c3ccccc3)NO2)cc1Br (configuration not stated)	103*	26*	-114%	71%	-4%
COc1ccc2c(c1OC)C(=O)N1C2SC[C@H]1C(=O)NC1CCCCC1 (some centres not stated)	-1	2	24%	38%	-8%
SMILES	Shiga inhibitor	CHX counter	NS1 function inh	Pf growth 96h	Pf growth 48h
N/C(=N\NC(=O)c1ccc(F)cc1)c1cc2ccccc2oc1=O	27	10	0%	15%	26%
C=CCn1c(=N)n(CC(=O)c2ccc(Br)s2)c2ccccc21	-15	-3	-3%	13µM*	12µM*
CC(C)/C=N/Nc1nc(-c2ccc(Br)cc2)cs1	54*	31*	20%	0%	50%
C#CCn1cc(/C=N/NC(=O)COc2cccc3cccnc23)c2ccccc21	26*	12*	4%	11%	0%
CC(/C=C/c1ccco1)=N\NC(=O)COc1ccc(C)c(C)c1	20	16	-8%	3%	31%
CCCCOCCCn1c(N)c(C(=O)OCCOC)c2nc3ccccc3nc21	2	4	-22%	10µM*	?
O=C1C2C3CC(C(Br)C3Br)C2C(=O)N1c1ccccn1 (configuration not stated)	-3	-2	-3%	32%	?
Cc1ccc(S(=O)(=O)N(C(=N)N)c2nc(N(C)C)nc(N(C)C)n2)cc1	-7	-4	0%	?	?
O=C1CCCC(O)=C1N=Nc1cccc(C(=O)O)c1	59	17*	.	25%	10%
COc1ccc(C(OCC(O)CNC(C)c2ccccc2)c2ccc(OC)cc2)cc1 (configuration not stated)	7	-4	-1%	?	10µM*
CCOc1cc(C(=O)NCc2ccco2)cc(OCC)c1OCC	-3	-1	0%	?	-10%
COc1ccc(/C=C(\C#N)c2nc3ccc(C)cc3[nH]2)cc1Oc1ccc(C(F)(F)F)cc1[N+](=O)[O-]	-12	12	1%	?	?
CCCCCCC(=O)Nc1nc(C)c(-c2csc(Nc3cc(OC)ccc3OC)n2)s1	18	-3	13%	7.4µM*	7.4µM*
O=C1CN(C(=O)NCC(=O)N2CCCC2)c2ccccc2N1	-3	-2	0%	-2%	18%
COc1cccc(CNc2nc3ccccc3n2CCN2CCCCC2)c1OC	4	-1	-4%	5%	?
CC1CSc2n(-c3cccc(C(F)(F)F)c3)cc(-c3ccccc3)[n+]21 (configuration not stated)	-3	-2	-5%	?	1.9µM*
CCOCCCNC(=O)/C(C#N)=C/c1ccc([N+](=O)[O-])o1	29	14	.	-16%	-5%
Cn1c2cc(C=O)sc2c2cnn(Cc3ccccc3F)c(=O)c21	-7	-6	.	.	.
N#C/C(=C\c1ccc(-c2nc3ccccc3s2)o1)C(N)=O	50*	38*	-4%	100%	86%
Cc1ccc(O)c(C(=O)c2cnc3onc(-c4ccc(F)cc4)c3c2)c1	16	-1	0%	2.3µM*	3.3µM*
CCn1ccc(C(=O)Oc2ccc(C(C)C)cc2)n1	71*	36*	-28%	.	15%
CCn1cc(C(=O)NCc2ccco2)c2cc(OC)c(OC)cc2c1=O	-8	21*	-13%	.	16%
